# Experimental data reported in the supplement of paper PMC8728848.
# The sample as a whole holds a higher share of the strongest signals than the screen did.
# B1: PX9961A-pdi-456-24-456 (Parabacteroides distasonis) (protein)
# chain: KTSSTQLPTIDAISSVADLTNAVNGVYEQQATEVGSYGAEFTLLADLRSGDFQSISTVNHAGPMYRYQTGKNDEMVYSFYKLFYNSLARLNNVLAAAENLEGADVDILKGELYAMRALYHFDLARVFAKLPSTTDMNDLGIVLSTEVYPTDYIGTRATLQQTYDQILKDIETALPLLSKDKQTGHINYWGALAIRARAYLYLEKNKEALADCKEIIASSPYKLYTRDEYIGAWDKEGTNEAIFEILVTPNYNAQRNSIGYFTHASGYGECAATESFLEELAKHPGDIRTELFAKETDNGYDGTYPQKYKGRDGQIYVNNPKVVRLSEVYLIAAEAALKAGDTSAAAGYMNTLRKNRIENYTDVASITLDDILLERRLELFTEGHTAWDAWRNGKSVNNKFVGEVKPGDYRTIMAIPIGEITVSRGQLIQNPGY
# Columns and labels:
# Assay in all cases: glycan array binding signal (z-score within array); higher = stronger binding
# Details in all cases: glycan notation: IUPAC condensed, linker removed
# [1] = target: Gal(b1-4)GlcNAc(b1-3)Gal(b1-4)GlcNAc(b1-3)Gal(b1-4)GlcNAc(b1-3)Gal(b1-4)GlcNAc(b1-2)Man(a1-3)[Gal(b1-4)GlcNAc(b1-3)Gal(b1-4)GlcNAc(b1-3)Gal(b1-4)GlcNAc(b1-3)Gal(b1-4)GlcNAc(b1-2)Man(a1-6)]Man(b1-4)GlcNAc(b1-4)[Fuc(a1-6)]GlcNAc
# How it was run: (§1)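 Arrays were curated from the Consortium for Functional Glycomics database, 3228 in total, and kept only where the protein sequence was available. Binding is expressed as a within-array Z-score. This score was averaged across arrays of the same protein sequence at different concentrations or buffers and across linkers, and negative values can be read as non-binding.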
# [2] = target: Gal(b1-4)GlcNAc(b1-3)Gal(b1-4)GlcNAc(b1-3)Gal(b1-4)GlcNAc(b1-3)Gal(b1-4)GlcNAc(b1-3)Gal(b1-4)GlcNAc(b1-2)Man(a1-3)[Gal(b1-4)GlcNAc(b1-3)Gal(b1-4)GlcNAc(b1-3)Gal(b1-4)GlcNAc(b1-3)Gal(b1-4)GlcNAc(b1-3)Gal(b1-4)GlcNAc(b1-2)Man(a1-6)]Man(b1-4)GlcNAc(b1-4)GlcNAc
# How it was run: as §1
# [3] = target: Gal(b1-4)GlcNAc(b1-3)Gal(b1-4)GlcNAc(b1-3)Gal(b1-4)GlcNAc(b1-3)Gal(b1-4)GlcNAc(b1-3)Gal(b1-4)GlcNAc(b1-3)Gal(b1-4)GlcNAc(b1-2)Man(a1-3)[Gal(b1-4)GlcNAc(b1-3)Gal(b1-4)GlcNAc(b1-3)Gal(b1-4)GlcNAc(b1-3)Gal(b1-4)GlcNAc(b1-3)Gal(b1-4)GlcNAc(b1-3)Gal(b1-4)GlcNAc(b1-2)Man(a1-6)]Man(b1-4)GlcNAc(b1-4)GlcNAc
# How it was run: as §1
# [4] = target: Gal(b1-4)GlcNAc(b1-3)Gal(b1-4)GlcNAc(b1-3)GalNAc
# How it was run: as §1
# [5] = target: Gal3S(b1-4)Glc
# How it was run: as §1
# [6] = target: GalNAc(a1-3)Gal
# How it was run: as §1
# [7] = target: GalNAc(b1-3)Gal(a1-4)Gal(b1-4)GlcNAc(b1-3)Gal(b1-4)Glc
# How it was run: as §1
# [8] = target: Glc(b1-6)Glc
# How it was run: as §1
# [9] = target: GlcNAc(b1-2)Man(a1-3)[GlcNAc(b1-4)][GlcNAc(b1-2)Man(a1-6)]Man(b1-4)GlcNAc(b1-4)GlcNAc
# How it was run: as §1
# [10] = target: GlcNAc(b1-3)Gal(b1-4)GlcNAc(b1-2)[GlcNAc(b1-3)Gal(b1-4)GlcNAc(b1-6)]Man(a1-6)[GlcNAc(b1-3)Gal(b1-4)GlcNAc(b1-2)Man(a1-3)]Man(b1-4)GlcNAc(b1-4)GlcNAc
# How it was run: as §1
# [11] = target: GlcNAc(b1-3)Gal(b1-4)GlcNAc(b1-3)Gal(b1-4)GlcNAc(b1-3)Gal(b1-4)GlcNAc(b1-3)Gal(b1-4)GlcNAc(b1-2)Man(a1-3)[GlcNAc(b1-3)Gal(b1-4)GlcNAc(b1-3)Gal(b1-4)GlcNAc(b1-3)Gal(b1-4)GlcNAc(b1-3)Gal(b1-4)GlcNAc(b1-2)Man(a1-6)]Man(b1-4)GlcNAc(b1-4)[Fuc(a1-6)]GlcNAc
# How it was run: as §1
# [12] = target: GlcNAc(b1-3)Gal(b1-4)GlcNAc(b1-3)GalNAc
# How it was run: as §1
# [13] = target: GlcNAc(b1-3)Gal(b1-4)GlcNAc(b1-3)[GlcNAc(b1-3)Gal(b1-4)GlcNAc(b1-3)]GalNAc
# How it was run: as §1
# [14] = target: Neu5Ac(a2-3)Gal(b1-3)GlcNAc(b1-2)Man(a1-3)[Neu5Ac(a2-3)Gal(b1-3)GlcNAc(b1-2)Man(a1-6)]Man(b1-4)GlcNAc(b1-4)GlcNAc
# How it was run: as §1
# [15] = target: Neu5Ac(a2-3)Gal(b1-3)GlcNAc(b1-4)Gal(b1-4)Glc
# How it was run: as §1
# [16] = target: Neu5Ac(a2-3)Gal(b1-3)GlcNAc(b1-6)GalNAc
# How it was run: as §1
# [17] = target: Neu5Ac(a2-3)Gal(b1-3)GlcNAc6S
# How it was run: as §1
# [18] = target: Neu5Ac(a2-3)Gal(b1-4)[Fuc(a1-3)]GlcNAc(b1-2)Man
# How it was run: as §1
# [19] = target: Neu5Ac(a2-3)Gal(b1-4)[Fuc(a1-3)]GlcNAc(b1-6)[Neu5Ac(a2-3)Gal(b1-3)]GalNAc
# How it was run: as §1
# [20] = target: Neu5Ac(a2-6)Gal
# How it was run: as §1
# [21] = target: Neu5Ac(a2-6)Gal(b1-4)GlcNAc(b1-2)Man(a1-3)Man(b1-4)GlcNAc(b1-4)GlcNAc
# How it was run: as §1
# [22] = target: Neu5Ac(a2-6)Gal(b1-4)GlcNAc(b1-2)[Neu5Ac(a2-6)Gal(b1-4)GlcNAc(b1-4)]Man(a1-3)[GlcNAc(b1-4)][Neu5Ac(a2-6)Gal(b1-4)GlcNAc(b1-4)Man(a1-6)]Man(b1-4)GlcNAc(b1-4)GlcNAc
# How it was run: as §1
# [23] = target: Neu5Ac(a2-6)Gal(b1-4)GlcNAc(b1-6)[Gal(b1-3)]GalNAc
# How it was run: as §1
binder,measurement,setting,value
B1,glycan array binding signal (z-score),[1],6.49
same,glycan array binding signal (z-score),[2],2.59
same,glycan array binding signal (z-score),[3],7.59
same,glycan array binding signal (z-score),[4],0.087
same,glycan array binding signal (z-score),[5],-0.121
same,glycan array binding signal (z-score),[6],3.31
same,glycan array binding signal (z-score),[7],0.012
same,glycan array binding signal (z-score),[8],-0.218
same,glycan array binding signal (z-score),[9],-0.42
same,glycan array binding signal (z-score),[10],0.033
same,glycan array binding signal (z-score),[11],2.18
same,glycan array binding signal (z-score),[12],0.389
same,glycan array binding signal (z-score),[13],-0.009
same,glycan array binding signal (z-score),[14],-0.512
same,glycan array binding signal (z-score),[15],-0.437
same,glycan array binding signal (z-score),[16],0.343
same,glycan array binding signal (z-score),[17],0.048
same,glycan array binding signal (z-score),[18],-0.398
same,glycan array binding signal (z-score),[19],0.273
same,glycan array binding signal (z-score),[20],-0.046
same,glycan array binding signal (z-score),[21],-0.293
same,glycan array binding signal (z-score),[22],-0.061
same,glycan array binding signal (z-score),[23],-0.445
